Experimental data reported in PubChem BioAssay (NCI).
Compounds without any hit were thinned out: in the full panel of roughly 79,000, 15% have a hit. Rule as the data show it: active = growth inhibition above about 70%; inactive = the rest.

Legend:
[1] = NCI Yeast Anticancer Drug Screen. Data for the rad50 strain (AID 155);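 also: 0% = growth of vehicle-only cultures of the same strain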; details: S. cerevisiae rad50 strain growth inhibition; at 50.0 µM; hits give high values
In short: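 Yeast carrying a defined DNA repair defect were exposed to test compounds, and growth was compared with vehicle-treated controls to give percent inhibition.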

[2] = NCI Yeast Anticancer Drug Screen. Data for the mec2-1 strain (AID 157); details: S. cerevisiae mec2-1 strain, at 50.0 µM, hits give high values
In short: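 Mutant yeast (mec2-1) grown with compound; growth inhibition relative to vehicle control reported.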

[3] = NCI Yeast Anticancer Drug Screen. Data for the sgs1 mgt1 strain (AID 161);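 also: 0% = growth of cultures given vehicle only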; details: S. cerevisiae sgs1 mgt1 strain, at 50.0 µM, hits give high values
In short: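 Compounds are added to genetically altered yeast, and growth is compared with cultures given vehicle alone to give percent inhibition.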

[4] = NCI Yeast Anticancer Drug Screen. Data for the cln2 rad14 strain (AID 165);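 also: 0% = growth equal to vehicle treated cultures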; details: S. cerevisiae cln2 rad14 strain, at 50.0 µM, hits give high values
In short: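 Readout is yeast growth inhibition versus vehicle-treated controls, using a strain with cln2 and rad14 alterations exposed to compound.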

[5] = NCI Yeast Anticancer Drug Screen. Data for the bub3 strain (AID 167); details: S. cerevisiae bub3 mutant strain, at 50.0 µM, hits give high values
In short: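 Compounds were applied to a genetically altered yeast strain carrying a cell-cycle control defect. Growth inhibition was scored against vehicle-treated controls.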

[6] = NCI Yeast Anticancer Drug Screen. Data for the mlh1 rad18 strain (AID 175); details: S. cerevisiae mlh1 rad18 strain growth inhibition; at 50.0 µM; hits give high values
In short: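 Genetically defined yeast (DNA repair-deficient) exposed to compounds; growth inhibition determined relative to vehicle.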

Measured: growth inhibition

O=[N+]([O-])c1cccc(CC(=S)N2CCOCC2)c1
inactive: [1] 14.4% | [2] -3.8% | [3] -8.9% | [4] -39.8% | [5] -2.3% | [6] 6.6%

[N-]=[N+]=Nc1ncnc2c1sc(=S)n2-c1ccccc1
inactive: [1] -6.65% | [2] 21.1% | [3] -24.1% | [4] 3.6% | [5] 15.8% | [6] -2.4%

NC(=S)N/N=C1/CC(=O)N(c2ccccc2)C1c1ccccc1 (stereo not given)
inactive: [1] 32.6% | [2] 13.2% | [3] 37% | [4] -2.8% | [5] 32.4% | [6] 38.9%

FC(F)(F)c1ccc(Cl)c(N=C=S)c1
inactive: [1] -26.1% | [2] -9.15% | [3] 31.4% | [4] -108% | [5] -21.8% | [6] -4.7%

C=CCOCn1cc(C)c(=O)[nH]c1=O
inactive: [1] 5.6% | [2] 17.4% | [3] 36.4% | [4] 5.5% | [5] 6.5% | [6] 17.4%

Oc1ccccc1C=Nc1ccccc1
inactive: [1] 29% | [2] 1.95% | [3] 0% | [4] 6.8% | [5] -1.25% | [6] -2.4%

CCc1cccc(C(=O)NCCN(C)C)c1[N+](=O)[O-]
inactive: [1] -10.4% | [2] -17.9% | [3] -12.2% | [4] 22% | [5] -11.9% | [6] -5%

Cc1ccc(-c2cs/c(=N\N=C3/CSC(=O)N3Cc3ccccc3)n2-c2cccc(C)c2)cc1
inactive: [1] 24.4% | [2] 1.2% | [3] -11.2% | [4] -4.3% | [5] 4.1% | [6] 22.2%

COc1cc2cc(c1Cl)NC(=O)/C=C/[C@]1(C)O[C@H]1[C@H](C)[C@@H]1C[C@@](O)(NC(=O)O1)[C@H](OC)C=C/C=C(\C)C2
inactive: [1] 20.2% | [2] 4.55% | [3] 12.1% | [4] 22.1% | [5] 20.5% | [6] 21.4%

O=[N+]([O-])c1ccc(-c2ccccc2-c2ccccc2)cc1
inactive: [1] 3.9% | [2] -2.8% | [3] 8.25% | [4] -38.1% | [5] 3.5% | [6] -22.9%

COc1ccc(-c2onc(-c3ccc([N+](=O)[O-])cc3)c2C2=NCCCN2)cc1
inactive: [1] 0.45% | [2] -6.65% | [3] -10.3% | [4] 12.7% | [5] -1.95% | [6] -20.3%

COc1ccc(NC(=O)CCC2=CC(=O)CC(c3ccccc3)O2)cc1 (stereo not given)
inactive: [1] 2.9% | [2] 9.65% | [3] 2.35% | [4] 25.3% | [5] -8.45% | [6] -5.05%

Cc1c2ccccc2cc2c1ccc1c(Br)cccc12
inactive: [1] 10.1% | [2] -3.45% | [3] 21.3% | [4] 25.8% | [5] 12.1% | [6] 5.8%

O=C(OCC1OC(n2cnc3c(Cl)ncnc32)C(OC(=O)c2ccccc2)C1OC(=O)c1ccccc1)c1ccccc1 (stereo not given)
inactive: [1] -16.6% | [2] -21.2% | [3] -13.2% | [4] 5.6% | [5] -12.8% | [6] -13.3%

CCCCCNc1ncnc2c1cnn2C
inactive: [1] 7.6% | [2] 0.6% | [3] -1.35% | [4] -12.4% | [5] 22.6% | [6] -0.4%

O=C(NC(O)(C(F)(F)F)C(F)(F)F)c1ccccc1
inactive: [1] -5.35% | [2] 6.85% | [3] 10.7% | [4] 0.9% | [5] -7.05% | [6] -6.95%

C1CCCN(/N=N/N2CCCCCC2)CC1
inactive: [1] -1.5% | [2] 0.4% | [3] -1.7% | [4] -19.1% | [5] 10.8% | [6] 6.65%

O=C(NCCN1CCNCC1)c1ccc(Cl)cc1
inactive: [1] 26.9% | [2] 40% | [3] 30.8% | [4] 63% | [5] 33.6% | [6] 40.2%

CC(=O)OCCOCNC(=S)N/N=C/c1ccc([N+](=O)[O-])s1
inactive: [1] 35.4% | [2] -5.2% | [3] 23.9% | [4] 32.5% | [5] 2.7% | [6] 12.6%

CN1C(C(=O)Nc2ccccn2)=C(O)c2ccccc2S1(=O)=O
inactive: [1] 5% | [2] 15.5% | [3] 5.1% | [4] 0.9% | [5] -1.75% | [6] 8.25%

O=C(O)c1ccc(C(=O)c2ccc(Cl)cc2)cc1
inactive: [1] 31.9% | [2] 44.5% | [3] 42.4% | [4] -6.35% | [5] 13.6% | [6] 34.6%

CCC(C)C(NS(=O)(=O)Cc1ccccc1)C(=O)O (stereo not given)
inactive: [1] -3.85% | [2] 16.4% | [3] 3.05% | [4] 10.9% | [5] -10.3% | [6] 6.8%

O=C(C[n+]1cccc(C(=O)Nc2ccc(Cl)cc2)c1)Nc1ccccc1
inactive: [1] -10.9% | [2] -13.7% | [3] -2.45% | [4] 15.2% | [5] -4.35% | [6] 0.65%

CC1=C(C(=O)Nc2ccccc2C)C(c2ccc(Cl)cc2)C(C(=O)Nc2ccccc2C)=C(C)N1
inactive: [1] -3.3% | [2] 2.6% | [3] -5.2% | [4] 14.4% | [5] -8% | [6] 0%

CCOC(=O)c1[nH]c(CC(=O)O)c(C(=O)OC)c1C
inactive: [1] 8.25% | [2] 14.8% | [3] 19.1% | [4] -3.5% | [5] 26.5% | [6] 7.3%

CCN(CC)C1=NS(=O)(=O)c2ccccc21
inactive: [1] 1.2% | [2] -3.65% | [3] 9.45% | [4] -11.4% | [5] 2.3% | [6] 0.5%

CC[N+]1(C)CCC(O)(c2ccccc2)C(C(=O)c2ccccc2)C1 (stereo not given)
inactive: [1] 3.5% | [2] -6.1% | [3] -5.55% | [4] 34.1% | [5] 6.1% | [6] 11.3%

O=C1NC(CCl)(CCl)CO1
inactive: [1] 4.15% | [2] 8.85% | [3] -1.7% | [4] 5.45% | [5] -2.05% | [6] 10.1%

CCOC(=O)COc1cc2c(cc1Cc1ccc(OC)cc1)OCO2
inactive: [1] -5.4% | [2] -7.45% | [3] 5.45% | [4] 6.2% | [5] 39.4% | [6] 11.7%

COc1ccc(C2=Nc3ccccc3NC(=O)C2)cc1
inactive: [1] -10.2% | [2] -20.9% | [3] -12.6% | [4] 11.4% | [5] -17.1% | [6] -19.9%

CCOC(=O)C(NC(=O)Cc1ccccc1)C1NC(C(=O)O)CS1 (stereo not given)
inactive: [1] 19.9% | [2] 1.8% | [3] 3.2% | [4] -14.8% | [5] -1.05% | [6] -13.8%

Nc1[nH]c(=O)ncc1[N+](=O)[O-]
inactive: [1] 2.5% | [2] -4.1% | [3] 5.9% | [4] -25.4% | [5] -16.2% | [6] -0.65%

Cc1cc(N(CCC#N)CCC#N)ccc1/C=C1/N=C(c2ccccc2)N(N)C1=O
inactive: [1] -2.55% | [2] 13.2% | [3] 9.9% | [4] 2.7% | [5] 5.15% | [6] -3.3%

NC(=O)c1nc(N)nc(N)c1[N+](=O)[O-]
inactive: [1] -10.8% | [2] -15.1% | [3] -16.1% | [4] -18.8% | [5] -21.9% | [6] -18.9%

CCc1cccc(C)c1NC(=O)C(=O)CC(=O)CS(=O)(=O)c1ccc(C)cc1
inactive: [1] -13.4% | [2] -15.2% | [3] -6% | [4] -0.8% | [5] -8.8% | [6] 12.5%

CN(C)CCNC(=O)Cn1cc([N+](=O)[O-])c(=O)c2ccccc21
inactive: [1] -12.9% | [2] -13.1% | [3] -8.8% | [4] 18.9% | [5] -7.2% | [6] -31.1%

Cn1c(=O)c2ccccc2[n+]2c(-c3cccc([N+](=O)[O-])c3)csc12
inactive: [1] -3.9% | [2] -15.3% | [3] 41.5% | [4] 25.6% | [5] -8.85% | [6] -9%

c1ccc2c(c1)nc1n2CC2(CS1)CSc1nc3ccccc3n1C2
inactive: [1] -8.65% | [2] 2.1% | [3] -7.15% | [4] -25.8% | [5] -13.4% | [6] -3.1%

CNC(=O)OCCC(OC(=O)NC)C1CCC2C3CCC4CC(OC(=O)c5ccccc5)CCC4(C)C3CCC12C (stereo not given)
inactive: [1] 37% | [2] 1.7% | [3] 4.9% | [4] 23.3% | [5] -4% | [6] 8.8%

OCCN(CO)CCO
inactive: [1] -23.8% | [2] 6.35% | [3] -0.25% | [4] -2.6% | [5] 2.6% | [6] -25.2%
